Screening results: PubChem BioAssay, The Scripps Research Institute Molecular Screening Center
DAX1 inh-1 – blocks DAX1 repression of SF-1 activated StAR promoter; HEK293T StAR-luciferase reporter, SF-1/DAX-1 repression relief; inhibition, % at 6.8 µM; 370,000 tested, 1.1% active;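 active = inhibition above the mean over all tested compounds plus 3 SD, cut at about 3.6% in these data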;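 note: 0% = DAX-1 cells with DMSO and 100% = cells lacking DAX-1 with DMSO; higher inhibition means more luminescence from relief of DAX-1 repression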
hgDAF-12 ag – activates the H. glycines DAF-12 receptor ligand-binding domain; HEK293 GAL4-hgDAF12 UAS-luciferase reporter, agonist luminescence; normalized to butyrate control; activation, % at 6.8 µM; 370,000 tested, 1.8% active; AID 687014;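 active = activation above a cutoff set at the mean of all screened compounds plus 3 SD, cut at about 10% in these data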;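 note: 0% = DMSO wells and 100% = sodium butyrate wells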
ssDAF12 agonist – activators of S. stercoralis DAF-12 nuclear receptor; activation, % at 6.8 µM; 370,000 tested, 1% active; HEK293 ssDAF-12/GRIP1 lit1-tk-luc reporter, luminescence; % of 3 µM dafachronic acid response;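 active = activation above the mean over all tested compounds plus 3 SD, cut at about 0.9% in these data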;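 note: 0% = DMSO-only wells and 100% = 3 µM delta7-dafachronic acid wells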
hcDAF-12 act – H. contortus DAF-12 activation, primary screen; 370,000 tested, 1.4% active; activation, % at 6.8 µM; HEK293 hcDAF-12 lit1-tk-luc reporter, luminescence; 0% DMSO, 100% Δ7-dafachronic acid;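 active = activation above the mean of all tested compounds plus 3 SD, cut at about 5.5% in these data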;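 note: 100% = response to 3 µM Δ7-dafachronic acid high control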
DAX1 inh-2 – inhibits human nuclear receptor DAX1; P51843; HEK293 Gal4-DAX1 luciferase reporter, luminescence; inhibition, % at 6.75 µM; 340,000 tested, 0.99% active; AID 504766;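 active = inhibition above the mean over all tested compounds plus 3 SD, cut at about 4.2% in these data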;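 note: 0% = DAX1-transfected cells with DMSO and 100% = empty-vector control cells with DMSO; inhibition shows as a rise in luminescence from relieved DAX1 repression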
Target sequence (P51843 207-470 limits assumed): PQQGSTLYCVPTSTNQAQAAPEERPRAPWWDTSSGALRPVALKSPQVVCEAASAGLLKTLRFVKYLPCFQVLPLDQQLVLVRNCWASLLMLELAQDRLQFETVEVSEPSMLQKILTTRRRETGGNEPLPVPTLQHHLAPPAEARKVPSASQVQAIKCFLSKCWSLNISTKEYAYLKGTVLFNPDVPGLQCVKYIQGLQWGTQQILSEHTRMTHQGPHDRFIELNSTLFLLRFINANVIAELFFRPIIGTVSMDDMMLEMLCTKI
Numbers without * were called inactive; nt = no result given. Compounds with a hit are over-represented: about 4.1% of the library has one in this group of screens.

SMILES	DAX1 inh-1	hgDAF-12 ag	ssDAF12 agonist	hcDAF-12 act	DAX1 inh-2
Fc1ccc(NCc2cccnc2)cc1F	0.4	0.6	1.2*	3.9	-1.2
Cc1ccc(N(CCC#N)C(=O)CSc2nc3ccccc3c(=O)[nH]2)cc1	3.7*	1.8	-0.9	-1.5	0.2
C=CCN(C)C(C#Cc1ccccc1)Cc1ccccc1 (centres undefined)	nt	-0.7	-1.6	-0.8	nt
O=C(O)CN1C(=O)COc2cc(S(=O)(=O)N3CCCC3)ccc21	0.5	-1.2	-1.2	-0.3	5.8*
CCO[C@H]1OC(C(=O)NC2CC2)=C[C@@H](C2CCCCC2)[C@@H]1CCCO	-0.3	-0.2	-1.6	-0.8	1.0
Cc1nn(-c2nc3ccccc3s2)c(N)c1-c1ccc(Cl)cc1	0.1	1.8	-0.5	-1.9	1.0
CCOC(=O)c1ccc(COc2ccc(C(C)C)cc2)o1	3.6	9.9	0.0	1.8	1.8
CCCc1nnc(NC(=O)c2cccc(OC)c2)s1	4.0*	12.8*	-0.1	1.1	2.6
CCc1c2c3n4c1CCC[C@@H]4C[C@@H]3O[Si](C(C)C)(C(C)C)OC(C)C2=O (some centres undefined)	nt	1.4	-0.6	-2.6	nt
Cc1[nH]nc2c1C(c1ccccc1)N(c1ccccc1)C2=O (centres undefined)	0.0	-1.1	-0.8	-0.1	nt
CNCCOc1ccc(Cl)c(Cl)c1	0.1	-2.7	-0.6	-1.0	5.3*
O=[N+]([O-])c1cnc2ccccc2c1Sc1ccccc1	nt	0.6	-0.8	2.7	nt
CN(C)c1cccc(O)c1	2.2	2.5	-0.5	-0.5	0.3
C(/C=C/c1ccccn1)=C\c1ccccc1	1.1	7.5	-0.3	4.6	5.0*
O=C(NC1CCCC1)N1CCC(c2nc3ccc(Cl)cc3[nH]2)CC1	-0.6	-2.4	-1.0	4.1	nt
C/C(Cc1ccccc1)=N/NC(=O)CNC(=O)C(c1ccccc1)c1ccccc1	0.3	0.0	-0.1	6.0*	0.5
CCOC12NC(=O)CC(=O)N1C(c1ccccc1)=CS2 (centres undefined)	0.4	4.0	-0.7	0.3	4.5*
COC(=O)[C@@H]1[C@H](O[Si](C)(C)C(C)(C)C)[C@H]2O[C@H]2C[C@H]1S(=O)(=O)c1ccccc1	nt	-2.6	-1.9	-1.1	nt
COc1ccc(Cc2nc3ccccc3n2C)cc1	0.0	2.0	-1.0	0.8	-0.2
O=C1CSc2ccccc2N1Cc1ccc(F)cc1	-0.4	2.0	1.4*	3.0	1.2
CC1S/C(=N/N=C2CCC(C(C)(C)C)CC2)NC1=O (centres undefined)	2.4	12.1*	0.1	2.2	2.8
Cc1noc(C)c1COc1ccc(C(=O)Nc2ncccc2O)cc1	2.7	10.7*	-0.9	-1.2	0.1
CCC(=O)Nc1ccc(S(=O)(=O)Nc2nccs2)cc1	0.6	-0.3	-0.1	-0.2	4.3*
COc1ccc(-c2cc(-c3nnc4sc(-c5cccs5)nn34)[nH]n2)cc1	0.6	5.5	-1.1	0.0	nt
COc1ccc(S[C@]2(C(=O)N(C)C)CC(=O)N[C@@H]2c2ccc(OC)cc2)cc1	-0.2	0.5	-0.7	-1.1	nt
SMILES	DAX1 inh-1	hgDAF-12 ag	ssDAF12 agonist	hcDAF-12 act	DAX1 inh-2
COc1cc(NC(=O)C2CCCN(S(=O)(=O)c3ccc(C)cc3)C2)cc(OC)c1 (centres undefined)	-0.3	-3.7	-1.5	1.0	nt
COc1ccc(OC)c(NC(=O)Nc2ccc3c(c2)CCC3)c1	-0.9	1.2	-0.2	-3.2	-0.5
COc1ccc(-c2cc(-c3nnc(SCC(=O)Nc4ccc(-c5nc6ccc(C)cc6s5)cc4)n3N)[nH]n2)cc1	1.3	12.9*	-0.3	3.3	nt
O=S(=O)(c1ccc(F)cc1)N1CCN(CC2CC3C=CC2C3)CC1 (centres undefined)	-0.3	0.2	-1.3	6.5*	-0.3
Cc1cc(Nc2ccccc2Br)n2nc(C)nc2n1	-1.0	3.1	-1.5	-0.3	0.5
O=C(CSc1nnc(-c2cccs2)n1Cc1ccco1)Nc1ccc(Oc2ccccc2)cc1	-0.8	-6.2	-1.6	-1.9	nt
COc1ccc(NC(C)=O)cc1S(=O)(=O)Nc1ccc(C(=O)N2CCCC2)cc1	-0.5	-1.3	-1.0	0.6	4.4*
COC(=O)C1=C(C)N(C)C(=NCC2CC2)NC1c1ccc(Cl)cc1 (centres undefined)	0.5	4.6	-1.1	-0.8	nt
Cc1ccc(-c2cc(C(=O)NC3=NCCS3)c3ccccc3n2)cc1C	0.6	11.0*	-0.1	4.5	0.1
ClC1(Cl)CC1CSc1nc2ccccc2[nH]1 (centres undefined)	2.6	12.3*	-0.9	-0.9	0.0
O=C(Nc1ccc2cn[nH]c2c1)c1ccc(Cl)c(S(=O)(=O)N2CCOCC2)c1	1.1	5.5	-0.4	6.5*	1.9
Cc1cc(O)c(NC(=O)c2ccc(Br)o2)cc1C	1.4	13.1*	2.1*	5.8*	0.3
O=C1NC(=Nc2ccc(O)cc2)S/C1=C/c1ccco1	-2.0	-1.0	-0.6	2.1	-0.6
COc1ccc(Nc2cc(C)nc3nc(C)nn23)c(OC)c1	0.1	-2.0	-0.5	-0.8	5.1*
O=c1c(-c2ccnn2-c2ccc(F)cc2)cnc2n1CCS2	1.0	-0.7	-1.2	-1.3	-0.6
O=C(CCc1ccccc1)Nc1ccc2c(c1)OCCO2	2.4	11.8*	0.3	3.4	2.1
O=C(CSc1nnc(-c2ccccn2)n1-c1ccccc1)c1ccc(Cl)c(Cl)c1	1.2	2.4	-0.6	-0.1	nt
COc1ccc(C=Nn2c(-c3ccc(F)cc3)n[nH]c2=S)c(OC)c1OC	-1.4	-2.2	-0.8	-1.9	nt
COc1ccc(S[C@]2(C(=O)N(C)C)CC(=O)N(C(=O)CCc3ccccc3)[C@@H]2c2ccc(OC)cc2)cc1	-0.5	-1.9	-0.8	-0.1	nt
CSc1nnc2c3ccccc3c3ccccc3c2n1	0.0	-0.9	1.2*	3.2	1.4
O=S1(=O)c2ccc(Br)cc2OC2CCCC[C@@H]2N1Cc1ccccc1 (some centres undefined)	-0.8	1.6	-0.9	-0.2	nt
CCc1ccccc1Nc1nc(-c2cccnc2)cs1	-0.1	8.2	-1.5	-0.7	-0.7
COc1cc(C2NC(=O)CCC2[N+](=O)[O-])c(OC)cc1Br (centres undefined)	1.2	-2.7	0.9*	-0.5	-0.3
CCN1CC=C2C(C#N)=C(N)C(C#N)(C#N)C(CCc3ccccc3)C2C1 (centres undefined)	0.3	1.1	1.0*	2.7	0.4
CC(C)c1ccc(S(=O)(=O)N2CCN(CC(=O)c3ccc(O)c(O)c3)CC2)cc1	-0.2	1.2	-1.3	0.0	-0.6
CCOc1ccc(N(CC(=O)N2CCCCCC2)S(=O)(=O)c2ccc(C)cc2)cc1	-2.6	1.1	-0.9	-0.1	1.8
O=C(NCC(=O)N1CCCCCCC1)c1ccc(Cl)cc1	0.4	11.8*	-1.2	2.8	2.2
O=c1[nH]c(Nc2ccccc2)cc2cc(Br)ccc12	-0.5	1.0	-1.4	0.1	0.4
COC(=O)c1cc2c(c3c4cc(OC)ccc4n(S(=O)(=O)c4ccc(OC)cc4)c13)C(=O)N(Cc1ccccc1OC)C2	-0.9	0.4	-1.2	-0.8	nt
O=C(Nc1ccc2c(c1)OCCO2)c1cccc(Cl)c1Cl	2.1	12.2*	0.3	3.6	3.5
